This is part of a sample that, as a whole, favours compounds with a hit. Of some 79,000 tested, about 15% had one in any assay. Calls of active or inactive are those of the source. Cut-off read from the data, not from the text of the source: active = growth inhibition above about 70%; inactive = the rest.
How the values were obtained:
[1] = NCI Yeast Anticancer Drug Screen. Data for the rad50 strain (AID 155);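 note: 0% = growth of vehicle-only cultures of the same strain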; conditions: S. cerevisiae rad50 strain growth inhibition; at 50.0 µM; active compounds read high
Procedure, shortened: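 Cells are treated with compound, grown, and their growth is then scored against vehicle-only cultures of the same repair-deficient yeast strain.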

[2] = NCI Yeast Anticancer Drug Screen. Data for the mec2-1 strain (AID 157); conditions: S. cerevisiae mec2-1 strain, at 50.0 µM, active compounds read high
Procedure, shortened: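 Each compound was tested on mec2-1 yeast, a strain altered in DNA damage repair or cell cycle control. Growth inhibition is reported relative to vehicle.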

[3] = NCI Yeast Anticancer Drug Screen. Data for the sgs1 mgt1 strain (AID 161);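 note: 0% = growth of cultures given vehicle only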; conditions: S. cerevisiae sgs1 mgt1 strain, at 50.0 µM, active compounds read high
Procedure, shortened: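 Genetically altered yeast, compound exposure, growth inhibition relative to vehicle.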

[4] = NCI Yeast Anticancer Drug Screen. Data for the cln2 rad14 strain (AID 165);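 note: 0% = growth equal to vehicle treated cultures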; conditions: S. cerevisiae cln2 rad14 strain, at 50.0 µM, active compounds read high
Procedure, shortened: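 Test compounds were added to cln2 rad14 yeast cultures; inhibition of growth was then determined by comparison with vehicle treatment.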

[5] = NCI Yeast Anticancer Drug Screen. Data for the bub3 strain (AID 167); conditions: S. cerevisiae bub3 mutant strain, at 50.0 µM, active compounds read high
Procedure, shortened: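 Part of a panel of yeast mutants defective in DNA damage repair or cell cycle regulation. Each strain is grown with compound, and inhibition is calculated relative to solvent-treated cultures.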

[6] = NCI Yeast Anticancer Drug Screen. Data for the mlh1 rad18 strain (AID 175); conditions: S. cerevisiae mlh1 rad18 strain growth inhibition; at 50.0 µM; active compounds read high
Procedure, shortened: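 Inhibition values reflect reduced growth of mutant yeast versus vehicle-treated controls following compound exposure; the mutations affect DNA damage repair.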

Measured: growth inhibition

C=CCNC(=S)NC=C(C(N)=O)C(N)=O
inactive: [1] -25.9% | [2] -33% | [3] -22.5% | [4] -19.5% | [5] -4.9% | [6] -19.9%

CC1(c2ccc3cccc(F)c3c2)OC(=O)c2ccccc21 (stereo unspecified)
inactive: [1] 2% | [2] 1.65% | [3] -2.95% | [4] -68.8% | [5] -4.25% | [6] -12.7%

CC1=NN(C(=O)c2ccc(Cl)cc2)C(=O)/C1=C/c1ccc(Cl)cc1
inactive: [1] -28.6% | [2] -47.4% | [3] -69.2% | [4] -19.6% | [5] -33% | [6] -44.2%

CCOC(=O)NN(C(=O)OCC)c1c(C)[nH]c2ccccc12
inactive: [1] 20.3% | [2] 10.6% | [3] 19.4% | [4] -10.6% | [5] 4.65% | [6] 24.5%

COC(=O)C12CCC(C(=O)OC)(CC1)n1c(=O)n(-c3ccccc3)c(=O)n12
inactive: [1] -4.8% | [2] -5.15% | [3] -7.7% | [4] -16.8% | [5] -1.85% | [6] -7.15%

CC1S(=O)(=O)OCCCOS1(=O)=O
inactive: [1] -22.8% | [2] -19.2% | [3] -9.95% | [4] -13.2% | [5] -2.45% | [6] -17.6%

CC1=C(C(=O)Nc2ccc(Cl)c(C(=O)OC(C)C)c2)SCCO1
inactive: [1] 44.9% | [2] 7.35% | [3] 5.15% | [4] 4.05% | [5] 25.4% | [6] 0.45%

O/N=C1\CC2CC1C1CC3(CC3)C21 (stereo unspecified)
inactive: [1] -6.85% | [2] -9.6% | [3] -0.15% | [4] -0.9% | [5] -22.2% | [6] 20.6%

CC(C)(C)OC(=O)CC(O)c1ccccc1 (stereo unspecified)
inactive: [1] 3.8% | [2] -2.9% | [3] 3.65% | [4] -2.45% | [5] -3.7% | [6] 20.8%

CC(C)(C)C(=O)C1C(=O)c2ccccc2C1=O
inactive: [1] 50.6% | [2] 21.8% | [3] 54% | [4] -35.5% | [5] 5.95% | [6] 31.9%

CC(=O)NC(CCc1ccccc1)C(=O)O (stereo unspecified)
inactive: [1] 16.1% | [2] 32.4% | [3] 0.9% | [4] 24.9% | [5] 40.8% | [6] 13.8%

COC1CCC(C(C)(C)C)CC1 (stereo unspecified)
inactive: [1] 2.45% | [2] -11.6% | [3] 0.15% | [4] -3.8% | [5] 5.85% | [6] -21.7%

NC(=O)C[n+]1cccc(C(=O)Nc2ccc(Cl)cc2)c1
inactive: [1] 2.3% | [2] 9.3% | [3] 3.95% | [4] -23.4% | [5] 29.2% | [6] -0.75%

O=c1[nH]c(=O)n(C2OC(CF)C(O)C2O)cc1N1CCOCC1 (stereo unspecified)
inactive: [1] 16.9% | [2] 18% | [3] 18% | [4] 17.7% | [5] 19.5% | [6] 33%

CCOC1NC(=O)Oc2ccccc21 (stereo unspecified)
inactive: [1] 4.2% | [2] 0.5% | [3] 8.1% | [4] 7.35% | [5] 10.9% | [6] -37.4%

N#CC1C(C#N)C2CCC1C1N=NN(c3ccccc3)C21 (stereo unspecified)
inactive: [1] -16.4% | [2] -12.1% | [3] -10.8% | [4] -19.1% | [5] 17.9% | [6] -28.6%

O=S(=O)(O)SCC1=NCCN1
inactive: [1] 17.9% | [2] -5.1% | [3] -3.55% | [4] -34.9% | [5] 11.2% | [6] 9.85%

CC1(C)CC[C@]2(C(=O)O)CC[C@]3(C)C(=CC[C@@H]4[C@@]5(C)CC[C@@H]6OC(C)(C)OC[C@@]6(C)[C@@H]5CC[C@]43C)[C@H]2C1
inactive: [1] 3.7% | [2] 10.8% | [3] -19.9% | [4] -5.1% | [5] -8.65% | [6] -62.6%

COc1ccc(C2Cc3cc(OC)c(OC)cc3C(c3ccccc3)N2)cc1OC (stereo unspecified)
inactive: [1] 8.7% | [2] 18.7% | [3] 16.7% | [4] 12.5% | [5] -1.25% | [6] 30.5%

CC(C)(C)NC(=O)NCC1CCCC1NC(=O)NC(C)(C)C (stereo unspecified)
inactive: [1] 1.45% | [2] -4.95% | [3] 3.65% | [4] -5.45% | [5] 7.35% | [6] -10.4%

COC(=O)C1C2C=CC(O2)C1C(=O)OC (stereo unspecified)
inactive: [1] -2.15% | [2] -1.75% | [3] -9.75% | [4] -51.6% | [5] 14.1% | [6] -7.45%

CC1(C)CC(=O)C(C(c2ccccc2)C2C(=O)CC(C)(C)CC2=O)C(=O)C1
inactive: [1] 4% | [2] -8.9% | [3] 1.8% | [4] 2.6% | [5] 6.5% | [6] 7%

CCC1(CN(C)C)CC/C(=C\c2ccc(OC)cc2)C1=O (stereo unspecified)
inactive: [1] 8.8% | [2] 4.1% | [3] -9.2% | [4] -6.1% | [5] -5.8% | [6] 27.3%

CCCCN=Cc1ccc(Cl)cc1
inactive: [1] -2.65% | [2] -24.1% | [3] -32.1% | [4] 6.5% | [5] -19.9% | [6] -6%

O=C(O)C(c1ccccc1)C(F)(F)F (stereo unspecified)
inactive: [1] -1.45% | [2] 11.1% | [3] 2.45% | [4] -10.4% | [5] -2.1% | [6] 0.85%

CCOC(=O)C(C)(NC(=O)c1ccc(NCc2ccc3nc(NC(=O)c4ccccc4)nc(NC(=O)c4ccccc4)c3c2)cc1)C(=O)OCC
inactive: [1] -4.1% | [2] -24% | [3] 7.5% | [4] -24.1% | [5] -16.5% | [6] -8.45%

C=C1CCC2C(C)(CO)C(O)CCC2(C)C1CCC1=CCOC1=O (stereo unspecified)
inactive: [1] -22.4% | [2] -17.6% | [3] -3.2% | [4] 3.35% | [5] -4.4% | [6] -8.05%

CN(C)N=Nc1ccc(Cl)cc1C(=O)O
inactive: [1] 14.8% | [2] 12.3% | [3] 20.7% | [4] 2.2% | [5] 17.9% | [6] 41%

COC1OC(CCl)C(Cl)C(OC)C1OC (stereo unspecified)
inactive: [1] -9.1% | [2] -1.1% | [3] 5.6% | [4] -1.5% | [5] -2.5% | [6] 14.4%

CCOC(=O)C(C)(/C=N/NS(=O)(=O)c1ccc(C)cc1)c1ccccc1 (stereo unspecified)
inactive: [1] 5.2% | [2] 10.7% | [3] 9.15% | [4] 5.7% | [5] 15.9% | [6] 14.3%

CC1CN=C(N(Cc2ccccc2)C(=O)Nc2ccc(Cl)c(Cl)c2)S1 (stereo unspecified)
inactive: [1] -4.25% | [2] 27.9% | [3] -0.35% | [4] 26.7% | [5] -0.65% | [6] 0.35%

CCOc1ccc(Nc2ccc3c(O)cc(S(=O)(=O)O)cc3c2)cc1
inactive: [1] 0.9% | [2] -7.35% | [3] -5.75% | [4] -20.4% | [5] 38.5% | [6] 12.8%

[C-]#[N+]C(=C\c1ccc(O)cc1)/C(=C/c1ccc(O)cc1)[N+]#[C-]
active: [1] 97.8% | [2] 98% | [3] 97.8% | [4] 96% | [5] 98.1% | [6] 98.2%

CCOC(=O)CCC(NC(=O)c1ccc(OCc2ccc3nc(OC)c(OC)nc3c2)cc1)C(=O)OCC (stereo unspecified)
inactive: [1] -14.2% | [2] -17.9% | [3] -21.6% | [4] 5% | [5] -4.75% | [6] 13.2%

COc1cc(C#N)cc(OC)c1OC
inactive: [1] 26% | [2] -14.8% | [3] 2.85% | [4] 1.45% | [5] 1.85% | [6] -12.2%

Cc1ccc(N=Nc2ccc([N+](=O)[O-])cc2)c([N+](=O)[O-])c1
inactive: [1] 10.9% | [2] -11.2% | [3] -4.5% | [4] 17.4% | [5] 18.4% | [6] -12.6%

Cc1ccc(C(C)C)cc1OCCOCCCl
inactive: [1] -2.25% | [2] 12.8% | [3] -4.85% | [4] -148% | [5] -1% | [6] 10.8%

CC(NC(=O)OCc1ccccc1)NC(=O)C(CC(=O)OC(C)(C)C)NC(=O)OC(C)(C)C (stereo unspecified)
inactive: [1] -26.6% | [2] -40.5% | [3] -24.9% | [4] -7.3% | [5] -30.8% | [6] -29.3%

CCOC(=O)C(=O)C1CC(c2ccccc2)=NNC1=O (stereo unspecified)
inactive: [1] 23% | [2] 26.5% | [3] 12.9% | [4] 23.1% | [5] 31.1% | [6] 26.2%

NC(CS)=NCc1ccccc1
inactive: [1] 0.65% | [2] -1.35% | [3] -12.9% | [4] -86.6% | [5] 8.85% | [6] -6%

O=C1C=C(N2CCCC2)CC1
inactive: [1] 18.2% | [2] 3.1% | [3] -0.2% | [4] -43% | [5] -17.1% | [6] 6.25%

From PubChem BioAssay (NCI)
